From PubChem BioAssay (NCI)
About 83,000 compounds went through this panel and 20% of them were active in at least one assay; those are over-represented in the sample as a whole.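 Compound tested at a single concentration for 48 hours in 96-well plates; a percent growth value below 10 was scored as active.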 Values without a mark were called inactive. Active and inactive are the calls of the source.

Key:
Assay in all cases: NCI-60 one-dose screen, 48 h (100 = growth as untreated, 0 = no growth, -100 = all killed)
Details in all cases: 10 µM unless noted
SK-MEL-2 melanoma = test system: SK-MEL-2 melanoma
EKVX NSCLC = test system: EKVX NSCLC
SN12C renal = test system: SN12C renal
UO-31 renal = test system: UO-31 renal
TK-10 renal = test system: TK-10 renal
ACHN renal = test system: ACHN renal
CAKI-1 renal = test system: CAKI-1 renal
A498 renal = test system: A498 renal
CCRF-CEM leukemia = test system: CCRF-CEM leukemia
MOLT-4 leukemia = test system: MOLT-4 leukemia

| SMILES | growth (SK-MEL-2 melanoma) | growth (EKVX NSCLC) | growth (SN12C renal) | growth (UO-31 renal) | growth (TK-10 renal) | growth (ACHN renal) | growth (CAKI-1 renal) | growth (A498 renal) | growth (CCRF-CEM leukemia) | growth (MOLT-4 leukemia) |
| --- | --- | --- | --- | --- | --- | --- | --- | --- | --- | --- |
| Cc1ccc2c(c1)Sc1c(ccc3ccccc13)N2 | 116% | 72.8% | 81.8% | 60.1% | 127% | 64.5% | 73.4% | 91.7% | 67.6% | 32.4% |
| Cc1ccc(NS(=O)(=O)c2ccc3c(c2)C2OCCC2C(c2ccc(C(=O)C(C)C)cc2)N3)cc1C (stereo not given) | 72.9% | 24.7% | 52.3% | 25.7% | 63.5% | 32.3% | 45.5% | 40.1% | 60.3% | 31.1% |
| CN(C)CCC=C1c2ccccc2C(C)(C)c2ccccc21 | 74.4% | 110% | 71.2% | 58.1% | 98.3% | 90.5% | 91.2% | 91% | 49.6% | 72.9% |
| COc1cc(CCC[P+](c2ccccc2)(c2ccccc2)c2ccccc2)cc2c1OCO2 | 6.71% (active) | 28.3% | 35.9% | 88.2% | 19.5% | 91.8% | 86% | 45.9% | 41.3% | 53.5% |
| CC1=NOC(=O)/C1=C\c1ccc(O)cc1 | 113% | 104% | 101% | 85.7% | 102% | 101% | 95.4% | 86.7% | 94.1% | 102% |
| c1ccc(-c2nc([P+](c3ccccc3)(c3ccccc3)c3ccccc3)c(N3CCOCC3)o2)cc1 | -25.3% (active) | 14.9% | 1.32% (active) | 74% | 29.9% | 13.2% | 50.9% | 11.7% | 13.4% | 7.65% (active) |
| COc1ccc(N=Nc2ccc(O)c(=O)cc2)cc1 | 19.7% | 4.69% (active) | 6.7% (active) | 1.08% (active) | 44.3% | 4.83% (active) | 11.1% | 82.4% | 15.8% | -18.4% (active) |
| Cc1ccc(C(=NN=C(N)N)c2ccc(C)cc2)cc1 | -4.66% (active) | 52.4% | 22.6% | 21% | 12.9% | 23.8% | 27.1% | 17.1% | 14.7% | 5.74% (active) |
| COc1ccc(-c2nc3sccn3c2-c2cc(-c3cc(OC)c(OC)c(OC)c3)on2)cc1 | 142% | 98.9% | 105% | -60.9% (active) | 162% | 98.7% | 127% | 74.4% | 34.6% | 40.3% |
| O=C1CCC2=C3C4CCCCC4C(=O)C4CCCC(OC2C1)C34 (stereo not given) | 3.05% (active) | 97.2% | 14.1% | -43.5% (active) | 64.3% | -23.3% (active) | -27.2% (active) | 104% | 15.6% | 7.03% (active) |
| COc1cc(N2C(=O)c3nccnc3C2=O)cc(OC)c1OC | 95.5% | 104% | 94.1% | 87.5% | 100% | 112% | 97.3% | 87.2% | 100% | 94.5% |
| CCCCN(CCCC)CC(C)(C)C(O)c1ccc(OC)c2ccccc12 (stereo not given) | 76.7% | 44% | 46.7% | 34.1% | 51.4% | 56.5% | 23.1% | 59.3% | 50% | 27.6% |
| COc1cc(/C=C/C(=O)c2c(C)nc3ccccc3c2/C=C/c2ccc(C)cc2)cc(OC)c1OC | 39.7% | 34.7% | 15.2% | 33.5% | 54.3% | 13.7% | 28.6% | 32.6% | 5.31% (active) | 4.36% (active) |
| COc1cc(C(=O)/C=C/c2c(C(F)(F)F)nc3sccn23)cc(OC)c1OC | 12.2% | 10.6% | 20.2% | -29.6% (active) | 21.9% | -69.4% (active) | -16.5% (active) | 61.4% | -9.49% (active) | 0.936% (active) |
| Cc1cccc(NC(=O)N/C(N)=N/c2nc(C)c(C)s2)c1 | 43.7% | 55.8% | 57.6% | 64.3% | 96.3% | 63.4% | 30.6% | 20% | 53.5% | 21.9% |
| COc1cc(C2NC(=O)c3ccccc3N2)ccc1OCCCCCOc1c(OC)cc(C2=NOC(c3cc(OC)c(OC)c(OC)c3)C2)cc1OC (stereo not given) | 76.9% | 50.6% | 92.6% | 69.2% | 100% | 41.3% | 89.2% | 99.3% | 44.8% | 24.6% |
| Cc1cc(O)c(C2=NN(c3ccc(S(N)(=O)=O)cc3)C(c3ccccc3Cl)C2)cc1Cl (stereo not given) | 25.2% | -1.91% (active) | 18.8% | 16.5% | 60.6% | 15.7% | -3.01% (active) | 45.9% | 9.09% (active) | -31.6% (active) |
| CCCc1cc2c(=O)c(C(=O)OC)c[nH]c2cc1N(CC)CC | 93.9% | 106% | 94.7% | 82.6% | 101% | 92.7% | 94.9% | 107% | 88.2% | 98.2% |
| COc1cc(C2CC(=O)Nc3c2c(C)nn3-c2nc3ccccc3[nH]2)cc2c1OCC(=O)N2 (stereo not given) | 68.1% | 79.3% | 76.3% | 51.9% | 87.3% | 70.4% | 95.1% | 21.4% | 12.7% | -20.1% (active) |
| C=CCNc1nc(NN2C(=O)c3cccc4cccc(c34)C2=O)nc(-n2cnc3ccccc32)n1 | 98.9% | 62.8% | 60.4% | 14.3% | 102% | 64.8% | 51.5% | 32.4% | 83.8% | 56% |
| N/C(=N/N=C/c1ccccc1)N/N=C\c1ccccc1 | 42.1% | 76.5% | 67.4% | 68.2% | 73.9% | 76% | 62.9% | 66.6% | 50.6% | 30.4% |
| OC(c1cccc(-n2ccc(C(F)(F)F)n2)c1)c1cnccc1NC1CCCCCC1 (stereo not given) | 27.1% | 72.6% | 47.8% | 41.5% | 86.7% | -32.2% (active) | 66.5% | 60.4% | 8.54% (active) | -14.2% (active) |
| O=S(=O)(O)c1ccc(N/N=C/c2ccccc2Cl)cc1 | 102% | 116% | 106% | 82.7% | 104% | 99.6% | 89.8% | 100% | 95.4% | 103% |
| CCc1c2c(nc3ccc(OC(=O)OCc4ccc(B5OC(C)(C)C(C)(C)O5)cc4)cc13)-c1cc3c(c(=O)n1C2)COC(=O)[C@]3(O)CC | -30.5% (active) | 37.3% | -4.2% (active) | -72.1% (active) | 0.26% (active) | -53.6% (active) | -44.1% (active) | -65.1% (active) | 17.9% | 20.3% |
| COc1cc(C2CC(c3cc(OC)c(OCCCOc4ccc(-n5c(/C=C/c6ccccc6)nc6ccccc6c5=O)cc4)c(OC)c3)=NO2)cc(OC)c1OC (stereo not given) | 92.3% | 118% | 127% | 86.7% | 139% | 91.3% | 115% | 123% | 76.6% | 86% |
| COc1ccc(OC)c2c1[nH]c(=O)c1c3ncccc3cn21 | 65.6% | 34.4% | 13.3% | 26.5% | 38.6% | 17.7% | -29.2% (active) | 31.5% | 36.5% | 17.7% |
